Screening results: PubChem BioAssay, National Center for Advancing Translational Sciences (NCATS)
BLM helicase inh: blocks DNA unwinding by human BLM helicase | 350,000 compounds, 0.2% hits | recombinant BLM DNA unwinding, fluorescence dequenching | P54132 | Potency, µM (highest dose often 56.1 µM), for inactives: at the highest dose activity change, negative = inhibition, usual class: inhibitors;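 further: plate controls were vehicle for no effect and no enzyme for full effect; nearly all actives have a fitted effect of over 35% in size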
WRN inhibitor: WRN helicase (human) inhibition | Potency, µM (series often up to 114 µM), for inactives: at the top dose activity change, negative = inhibition, actives largely listed as inhibitors | WRN helicase unwinding, fluorescent forked duplex, kinetic | Q14191 | 360,000 compounds, 0.46% hits; further: on the % scale 0 is the no-effect control and ±100 the full control effect; nearly all actives have a fitted effect of over 55% in size
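Kinetic fluorescence helicase assay: unwinding of a quenched forked DNA duplex (100 nM final) with 2 mM ATP final raises red fluorescence (525/598 nm). Compounds sat 15 min at room temperature with 20 nM WRN beforehand.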
ERG Ets-DNA blk: ERG Ets/DNA interaction inhibition. 370,000 compounds, 0.028% hits. P11308. AID 624246. Potency, µM (top dose mostly 76.9 µM), for inactives: at the highest dose FP activity, negative = inhibition, usual class: inhibitors. fluorescence polarization, His-ERG Ets domain / labelled DNA; active means well fitted inhibition curve with a large enough effect in the polarisation, with a control signal flat; inconclusive means small, poorly fitted or top-dose-only effect, or effect the other way, or a change in a side signal; inactive means no such curve, though single readings can be large or run the other way; the % refers to the polarisation;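 further: polarization taken with two DNA probes labelled with fluorescein and Texas red; % of control where 0% means no effect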
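His-tagged ERG Ets domain (1 uM in the protein solution; 300mM KCl, 50mM Tris-HCl, 1mM EDTA, 1mM DTT, pH 7.5) received compound, then a probe mix of 5 nM fluorescein-DNA and 100nM Texas-615-DNA. Fluorescence polarization was read for both dyes.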
APE1 inh-1: APE1 (human) endonuclease inhibition; P27695; recombinant APE1, TAMRA/BHQ-2 abasic DNA cleavage fluorescence; Potency, µM (top dose mostly 65.8 µM), for inactives: top-dose activity change, negative = inhibition, usual class: inhibitors; 350,000 compounds, 0.35% hits;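 further: plate controls were vehicle for no effect and reference inhibitor for full effect; nearly all actives have a fitted effect of over 55% in size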
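Quantitative HTS: incision of a TAMRA/BHQ-2 double-stranded substrate bearing a tetrahydrofuran abasic site by 0.75 nM APE1 raises fluorescence. Substrate 50 nM final, added after 15 min compound preincubation at room temperature; progress as third-minus-first kinetic read difference.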
GCN5L2 inh: inhibitors of human GCN5L2 histone acetyltransferase | Q92830 | GCN5L2 HAT assay, ThioGlo1 CoA-SH fluorescence | Potency, µM (highest dose often 58.9 µM), for the others: at the top dose activity change, negative = inhibition, usual class: inhibitors | 390,000 compounds, 0.21% hits | AID 504327; further: on the % scale 0 is the no-effect control and ±100 the full control effect
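Preincubate 20nM GCN5L2 with compound 15 min, RT → add 50uM ThioGlo1 + 75uM H3(1-25) + 70uM acetyl-CoA → read fluorescence 0 and 20 min. Primary qHTS; fluorescent artifacts likely.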
RECQ1 inh: inhibitors of human RECQ1 DNA helicase. P46063. AID 2549. Potency, µM (titrated, usually from 57.3 µM), inactives show at the highest dose activity, negative = inhibition, actives largely listed as inhibitors. 240,000 compounds, 0.54% hits. RECQ1 DNA unwinding, red fluorescence kinetic read;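 further: plate controls were vehicle for no effect and no enzyme for full effect; nearly all actives have a fitted effect of over 30% in size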
Target sequence (P46063 whole entry, looked up): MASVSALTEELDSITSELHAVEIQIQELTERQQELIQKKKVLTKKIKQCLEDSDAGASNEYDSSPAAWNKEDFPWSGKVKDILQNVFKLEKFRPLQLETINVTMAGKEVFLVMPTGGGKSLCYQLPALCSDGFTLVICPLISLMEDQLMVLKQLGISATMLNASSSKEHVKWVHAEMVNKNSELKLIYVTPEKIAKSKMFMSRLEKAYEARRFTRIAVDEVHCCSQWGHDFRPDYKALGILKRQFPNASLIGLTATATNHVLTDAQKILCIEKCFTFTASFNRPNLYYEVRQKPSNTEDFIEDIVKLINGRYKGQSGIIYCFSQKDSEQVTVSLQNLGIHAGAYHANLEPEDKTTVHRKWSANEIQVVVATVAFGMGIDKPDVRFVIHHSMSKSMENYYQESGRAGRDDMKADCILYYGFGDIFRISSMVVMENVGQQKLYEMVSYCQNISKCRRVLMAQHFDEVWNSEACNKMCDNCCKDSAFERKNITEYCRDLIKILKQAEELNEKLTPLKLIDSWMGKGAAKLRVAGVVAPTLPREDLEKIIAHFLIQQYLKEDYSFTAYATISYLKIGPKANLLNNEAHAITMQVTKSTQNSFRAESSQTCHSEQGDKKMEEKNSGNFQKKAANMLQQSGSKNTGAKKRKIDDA
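50 nM RECQ1T1 preincubated 15 min with compound in Tris pH 8.0 buffer with MgCl2, DTT, Tween-20 and 2.5 ug/ml poly(dI-dC); started with 200 nM TAMRA/BHQ-2 forked duplex and 2 mM ATP. Unwinding read as fluorescence (525/598 nm), two reads 2 h apart.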
DNA dye displace: counter-screen for APE1 inhibitors: DNA dye displacement. DNA fluorescent dye displacement counterscreen, fluorescence. AID 2564. Potency, µM (series often up to 28.5 µM), for inactives: at the highest dose activity change, negative = inhibition, hits mostly inhibitors. shares compounds with APE1 inh-1. 480 compounds, 7% hits;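 further: loss of thiazole orange fluorescence as the dye is displaced from duplex DNA; 0% = ThO with dsDNA and no compound and -100% = ThO without dsDNA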
EndoIV counter: counter-screen for APE1 inhibitors: inhibitors of E. coli endonuclease IV; shares compounds with APE1 inh-1; E. coli Endo IV, fluorogenic AP-site DNA cleavage; Potency, µM (doses to about 27.1 µM), for inactives: at the top dose activity change, negative = inhibition, usual class: inhibitors; 560 compounds, 4% hits; AID 2565;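 further: plate controls were uninhibited enzyme wells for no effect and no enzyme buffer wells for full effect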
APE1 inh-2: APE1 (human) endonuclease inhibition, confirmation; shares compounds with APE1 inh-1; purified APE1, fluorogenic abasic-site DNA cleavage; Potency, µM (titrated, usually from 57.1 µM), inactives show at the top dose activity change, negative = inhibition, actives largely listed as inhibitors; 750 compounds, 44% hits; AID 2572; further: on the % scale 0 is the no-effect control and ±100 the full control effect; nearly all actives have a fitted effect of over 30% in size
APE1 FP: compounds that displace a DNA probe from human APE1. Potency, µM (top dose mostly 28.5 µM), without a hit: top-dose activity, negative = inhibition, actives largely listed as inhibitors. 480 compounds, 7% hits. AID 2573. APE1 binding to TAMRA-labelled double-stranded DNA, fluorescence polarization displacement. shares compounds with APE1 inh-1; further: on the % scale 0 is the no-effect control and ±100 the full control effect
An asterisk follows results filed as active; i = inactive; ? = inconclusive; · = not tested or not shown; ! = repeats disagree; [ ] = another dose, or the depositor's remark. Rows were chosen to be rich in hits. Some 0.88% of all compounds tested hit in one or more screens of this group. Unless noted, the call rests on the fitted dose curve; in most records, active means well fitted curve in the direction sought with a large enough effect; inconclusive means small, poorly fitted or top-dose-only effect, or another doubt; inactive means no such curve, though single readings can be large; an effect the other way counts as inactive or inconclusive. Potency means the concentration at half of the fitted maximal effect.

SMILES | BLM helicase inh | WRN inhibitor | ERG Ets-DNA blk | APE1 inh-1 | GCN5L2 inh | RECQ1 inh | DNA dye displace | EndoIV counter | APE1 inh-2 | APE1 FP
COc1ccc(COC(=O)C2=C(C)NC(=O)NC2c2ccc(O)c(OC)c2)cc1 (centres undefined) | -3% | 0% | · | -3% | 0% | -7% | · | · | · | ·
COC(=O)c1ccc(=O)c2nc3/c(=C/O)c(O)cc(=O)c3[nH]c12 | 18µM* | ? | -3% | ? | ? | ? | ? | ? | ? | -28%
O=c1c(O)cccc2cc(O)c(O)c(O)c12 | 13µM* | 4µM* | 5% | 0.71µM* | ? | 2.5µM* | · | -2%[57.1 µM] | 0.45µM* | ·
Cc1ccc(S(=O)(=O)N2CCCCC2)cc1C(=O)Nc1ccc(S(=O)(=O)Nc2ncccn2)cc1 | -17% | ? | -6% | ? | -9% | ? | · | · | ? | ·
CN(C)C(=O)Nc1ccc(Cl)c(Cl)c1 | 3% | · | · | ? | -20% | i | -3%[57.1 µM] | 20%[57.1 µM] | 32µM* | 10%[57.1 µM]
Clc1ccccc1-c1nc(NCc2cccs2)c2ccccc2n1 | -25% | · | · | 7.9µM* | ? | -26% | ? | -87%[57.1 µM] | 16µM* | 38%[57.1 µM]
O=C(Cn1c(=O)n(Cc2ccco2)c(=O)c2c3c(sc21)CCCCC3)c1ccccc1 | -22% | ? | -10% | ? | -16% | -28% | ? | -6% | -23%[24.4 µM] | 5%
O=C(Cn1c(C(F)(F)F)nc2ccccc21)Oc1cccc(C(F)(F)F)c1 | 1% | 0% | -2% | 2% | 17% | 8% | · | · | · | ·
COc1ccc2nc(N3C(=O)CNC3=S)sc2c1 | 0% | -7% | -2% | 0% | -14% | -1% | · | · | · | ·
C#CCOCCOCCOCCNc1nc(N2CCN(C(=O)CCCCCCCCCCNC(=O)Cn3cc(C[C@@H](C)O)nn3)CC2)nc(N2CCN(C(=O)CCCCCCCCCCNC(=O)[C@H](CCCCN)n3cc(C[C@@H](C)CC)nn3)CC2)n1 | · | ? | 0% | 17% | -13% | · | · | · | · | ·
CCCNC(=O)c1cc(C2CCCCN2S(=O)(=O)Cc2cccc(C(F)(F)F)c2)on1 (centres undefined) | · | -8% | · | · | · | · | · | · | · | ·
Cc1ccc(S(=O)(=O)CCCS(=O)(=O)c2ccc(C)cc2)cc1 | -1% | -4% | 5% | -3% | 7% | -4% | · | · | · | ·
Nc1nnc(CC(=O)N/N=C/c2ccc(-c3ccc(F)cc3)o2)s1 | 0% | -14% | -3% | -5% | 1% | 5% | · | · | · | ·
COc1ccc(/C=C2\Oc3cc(OCC(N)=O)ccc3C2=O)cc1OC | -4% | -24% | 11% | -4% | -10% | · | · | · | · | ·
Cc1cccc(CCNC(=O)CCc2c(C)nc3c(c(C)nn3-c3ccccc3)c2C)c1 | -2% | · | -2% | · | 4% | · | · | · | · | ·
Cc1cc(N)n(-c2ccc(Oc3ccccc3)c(S(=O)(=O)O)c2)n1 | 3% | -36% | -2% | 35µM* | -10% | 3% | -4% | 2% | ? | 12%
O=C1C(c2ccccc2)CN1Cc1ccccc1 (centres undefined) | · | 5%[57.1 µM] | · | · | · | · | · | · | · | ·
CCCC[C@H](NC(=O)[C@H](CO)NC(=O)[C@H](Cc1ccc(O)cc1)NC(=O)[C@H](CO)NC(C)=O)C(=O)N[C@@H](CCC(=O)O)C(=O)N[C@@H](Cc1cnc[nH]1)C(=O)N[C@H](Cc1ccccc1)C(=O)N[C@@H](CCCNC(=N)N)C(=O)N[C@@H](Cc1c[nH]c2ccccc12)C(=O)NCC(=O)N[C@@H](CCCCN)C(=O)N1CCC[C@H]1C(=O)N[C@H](C(N)=O)C(C)C | 4% | · | · | -6% | -3% | -6% | · | · | · | ·
CCOc1ccccc1NC(=O)Cn1c(=O)n(-c2ccc(Cl)cc2)c(=O)c2oc3ccccc3c21 | 0% | · | -8% | · | -5% | · | · | · | · | ·
CCOc1ccccc1-n1nnnc1SCC(=O)NC(=O)NCc1ccco1 | -21% | -15%[57.1 µM] | 0% | 28µM* | -19% | -29% | ? | -5% | ? | ?
COC(=O)C(=Cc1cc(Br)c(OC)c(Br)c1)C(=O)OC | 0% | · | · | 2% | · | 0% | · | · | · | ·
Nc1ccc(NC(=O)c2ccc(C(=O)Nc3ccc(N)cc3)cc2)cc1 | 5% | -19% | -1% | 0% | 0% | -21% | · | · | ? | ·
COc1cc(OC)c2c(c1C(CCN1CCCC(C)C1)c1ccc(N(C)C)cc1)OC(=O)CC2c1ccc(N(C)C)cc1 (centres undefined) | 3% | · | · | -1% | · | i | · | · | · | ·
Cc1ccc(CN2C(=O)N/C(=C\c3ccc(-c4ccc(C(=O)O)cc4C)o3)C2=O)cc1 | -17% | ? | 8% | 16µM* | ? | ? | ? | 13% | ? | 0%
